Assay results reported in PubChem BioAssay (Tox21).
Results filed as inconclusive are left out. Calls of active or inactive are those of the source. Unless noted, the call rests on the fitted dose curve; in most records, active means well fitted curve in the direction sought with a large enough effect in the repeat runs; inconclusive means weak or mixed curves; inactive means no such curve, though single readings can be large; an effect the other way counts as inactive or inconclusive.

Experiments:
[1] = qHTS assay for small molecule agonists of the p53 signaling pathway (AID 651631; calls by dose curve; further: nearly all actives have a fitted effect of over 15% in size)
In short: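 Stably transfected HCT-116 cells (beta-lactamase behind p53 response elements) get compounds after a 5 h settling period; 16 h later at 37 °C, FRET substrate is loaded and fluorescence read after 2 h.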

[2] = qHTS assay for small molecules that induce genotoxicity in human embryonic kidney cells expressing luciferase-tagged ATAD5 (AID 651632); further: nearly all actives have a fitted effect of over 15% in size
In short: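 HEK293T cells carrying luciferase-tagged ATAD5 were given compound or DMSO vehicle and incubated 16 hr at 37C, 5% CO2. Luciferase activity was read after 30 min at room temperature with Amplite; a rise signals genotoxic stress.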

[3] = qHTS assay for small molecule agonists of the p53 signaling pathway - cell viability (AID 651633; calls by dose curve;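 further: p53RE-bla HCT reporter cells with a stable beta-lactamase p53 reporter; series mostly up to about 83 µM; nearly all actives have a fitted effect of over 30% in size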)
In short: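 Viability counter-read: CellTiter-Glo luminescence (30 min, room temperature) in the same p53RE-bla plates. These plates had been exposed to compounds for 16 h at 37 C.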

[4] = qHTS assay for small molecules that induce genotoxicity in human embryonic kidney cells expressing luciferase-tagged ATAD5 - cell viability (AID 651634; calls by dose curve; further: nearly all actives have a fitted effect of over 25% in size)
In short: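 HEK293T cells carrying luciferase-tagged ATAD5, 2,000 cells/well, exposed to compound for 15.5 hr at 37C. Viability read as live-cell protease activity by CellTiter-Fluor fluorescence after 30 min at 37C.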

[5] = qHTS assay for small molecule disruptors of the mitochondrial membrane potential - cell viability (AID 720634; calls by dose curve;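 further: human HepG2 liver cancer cells; series mostly up to about 83 µM; nearly all actives have a fitted effect of over 20% in size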)
In short: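 HepG2 cells, 2,000 per well, attached overnight, then treated 1 hr at 37 C, 5% CO2. Viability read as ATP by CellTiter-Glo luminescence after 30 min at room temperature. Read in the same wells as the m-MPI membrane-potential dye assay.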

[6] = qHTS assay for small molecule disruptors of the mitochondrial membrane potential (AID 720635)
In short: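 Mitochondrial membrane potential tracked with Mito-MPS dye, red aggregates (ex 540/em 590 nm) against green monomers (ex 490/em 535 nm). Compound treatment 1 hr at 37C, dye 30 min in HepG2.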

[7] = qHTS assay to test for compound auto fluorescence at 590 nm (red) in HepG2 cells (AID 720674)
In short: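 We screened compounds on adherent HepG2 cells, incubating them for an hour at 37 C in 5% CO2 before reading emission at 590 nm under 540 nm excitation; values reflect equivalence to Rose Bengal sodium fluorescence.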

[8] = qHTS assay to test for compound auto fluorescence at 460 nm (blue) in HEK293 cells (AID 720678)
In short: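 Cells were seeded and left to adhere for 4-5 hr at 37C. Compounds were then pin-transferred. After an overnight incubation at 37C under 5% CO2, intrinsic fluorescence at 405/460 nm was measured and referenced to triamterene.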

[9] = qHTS assay to test for compound auto fluorescence at 590 nm (red) in HEK293 cells (AID 720679)
In short: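 Each well held 2,000 HEK293 cells in medium containing 10% dialyzed FBS. Following 4-5 hr attachment at 37C, 23 nL test compound or DMSO was added; plates sat overnight, and red fluorescence (540/590nm) was recorded.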

[10] = qHTS assay to test for compound auto fluorescence at 590 nm (red) in HEK293 cell free culture (AID 720683)
In short: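 Red-channel autofluorescence of compounds in culture medium (DMEM, 10% FBS), no cells, measured at 540/590 nm. Rose Bengal sodium is the reference fluorophore for equivalence.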

[11] = qHTS assay to test for compound auto fluorescence at 590 nm (red) in HepG2 cell free culture (AID 720684)
In short: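 Steps: dispense MEM/10% FBS medium, no cells; pin compound or DMSO vehicle; read red channel, Ex/Em 540/590 nm. Output given as Rose Bengal sodium equivalents.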

[12] = qHTS assay to test for compound auto fluorescence at 460 nm (blue) in HepG2 cell free culture (AID 720685)
In short: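 Compound (23 nL) or DMSO pinned into cell-free MEM with 10% FBS; blue fluorescence read at 405/460 nm excitation/emission, expressed as auto-fluorescence equivalency to triamterene.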

[13] = qHTS assay to test for compound auto fluorescence at 535 nm (green) in HepG2 cell free culture (AID 720686)
[14] = qHTS assay to test for compound auto fluorescence at 460 nm (blue) in HepG2 cells (AID 720687)
In short: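 Blue-channel autofluorescence (Ex/Em 405/460 nm, triamterene-equivalent) was measured after 1 hr compound exposure at 37 C, 5% CO2. Cells were HepG2, plated overnight at 37 C in MEM plus 10% FBS.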

[15] = qHTS assay to test for compound auto fluorescence at 535 nm (green) in HepG2 cells (AID 720675)
[16] = qHTS assay to test for compound auto fluorescence at 535 nm (green) in HEK293 cells (AID 720680)
[17] = qHTS assay to test for compound auto fluorescence at 460 nm (blue) in HEK293 cell free culture (AID 720681)
In short: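 Blue fluorescence (Ex 405/Em 460 nm, triamterene-equivalent) was read immediately after pin transfer of compound or DMSO into medium (DMEM, 10% FBS) without cells.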

[18] = qHTS assay to test for compound auto fluorescence at 535 nm (green) in HEK293 cell free culture (AID 720682)
In short: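 Using fluorescein as calibrant, autofluorescence was quantified at 485/535 nm in cell-free DMEM containing 10% FBS after pintool addition of compound or vehicle.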

[19] = target: Glucocorticoid receptor (Homo sapiens) (UniProt P04150); assay: qHTS assay to identify small molecule agonists of the glucocorticoid receptor (GR) signaling pathway (AID 720691; active means well fitted activation curve with a large enough effect in the signal ratio in the repeat runs, not every such curve was filed as active; the % refers to the signal ratio)
Sequence of Glucocorticoid receptor (Homo sapiens) (P04150 whole entry, looked up): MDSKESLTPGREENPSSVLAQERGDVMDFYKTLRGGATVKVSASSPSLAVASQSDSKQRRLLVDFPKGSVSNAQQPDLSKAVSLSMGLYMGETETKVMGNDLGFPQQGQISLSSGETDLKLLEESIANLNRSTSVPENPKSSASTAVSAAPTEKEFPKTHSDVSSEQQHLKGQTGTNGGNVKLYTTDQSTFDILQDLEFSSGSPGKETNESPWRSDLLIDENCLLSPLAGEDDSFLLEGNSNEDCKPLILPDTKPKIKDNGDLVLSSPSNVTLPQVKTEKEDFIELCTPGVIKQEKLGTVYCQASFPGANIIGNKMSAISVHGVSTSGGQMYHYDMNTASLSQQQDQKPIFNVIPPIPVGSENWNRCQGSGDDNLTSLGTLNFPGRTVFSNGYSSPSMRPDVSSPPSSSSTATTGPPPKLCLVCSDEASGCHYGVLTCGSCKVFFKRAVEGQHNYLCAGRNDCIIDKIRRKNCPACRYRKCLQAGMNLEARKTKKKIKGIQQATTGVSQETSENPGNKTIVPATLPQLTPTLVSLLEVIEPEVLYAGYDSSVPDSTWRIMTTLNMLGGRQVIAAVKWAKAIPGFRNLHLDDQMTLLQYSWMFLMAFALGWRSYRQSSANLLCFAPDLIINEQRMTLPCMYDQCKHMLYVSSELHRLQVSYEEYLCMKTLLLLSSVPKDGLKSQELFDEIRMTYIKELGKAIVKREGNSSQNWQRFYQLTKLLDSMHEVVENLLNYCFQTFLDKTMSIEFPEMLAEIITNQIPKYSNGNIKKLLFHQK
In short: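 GR-bla HeLa cells carrying a GRE-driven beta-lactamase reporter, exposed to compounds for 18 h at 37 C. Reporter activation read as fluorescence after 2 h with LiveBLAzer B/G FRET substrate at room temperature.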

[20] = target: Glucocorticoid receptor (Homo sapiens) (UniProt P04150); assay: qHTS assay to identify small molecule antagonists of the glucocorticoid receptor (GR) signaling pathway (AID 720692; active means well fitted inhibition curve with a large enough effect in the signal ratio in the repeat runs, not every such curve was filed as active; the % refers to the signal ratio)
In short: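 GR-bla HeLa cells carrying a GRE-driven beta-lactamase reporter received compound after 4 h plating, then dexamethasone (5 nM final). After 18 h at 37C, the FRET substrate was loaded for 2 h at room temperature and fluorescence read.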
On the % scale 0 is the no-effect control and ±100 the full control effect.

NC(=O)N1c2ccccc2CC(=O)c2ccccc21
inactive: Potency [1] | Potency [2] | Potency [3] | Potency [4] | outcome [5] | Potency [6] | outcome [7] | outcome [8] | outcome [9] | outcome [10] | outcome [11] | outcome [12] | outcome [13] | outcome [14]

O=C(O)CNC(=O)c1ccc(CO)o1
inactive: Potency [1] | Potency [2] | Potency [3] | Potency [4] | outcome [5] | outcome [7] | outcome [15] | outcome [8] | outcome [9] | outcome [16] | outcome [17] | outcome [18] | outcome [10] | outcome [11] | outcome [12] | outcome [14]

CC(C(=O)O)c1cccc(Oc2ccccc2)c1 (configuration not stated)
inactive: Potency [1] | Potency [2] | Potency [3] | Potency [4] | outcome [5] | fluorescence, relative to Rose Bengal [7] -0.601% [at 18.6 µM] | fluorescence, % of fluorescein control [15] 0.0036% [at 18.6 µM] | fluorescence, % of triamterene [8] 0.0483% [at 18.6 µM] | fluorescence, % of fluorescent control [9] -0.0737% [at 18.6 µM] | fluorescence, % of fluorescent control [17] -0.022% [at 18.6 µM] | activity change [18] 0.0987% [at 18.6 µM] | fluorescence, % of fluorescent control [10] -0.0434% [at 18.6 µM] | fluorescence, % of Rose Bengal [11] 0.647% [at 18.6 µM] | fluorescence, % of fluorescent control [12] -0.0014% [at 18.6 µM] | fluorescence, % of fluorescein control [13] 0.0607% [at 18.6 µM] | fluorescence, % of fluorescent control [14] -0.0143% [at 18.6 µM]

CCCCCCCCCCCCCCCCCCO
inactive: Potency [1] | Potency [2] | Potency [3] | outcome [5] | outcome [7] | outcome [15] | outcome [8] | outcome [9] | outcome [16] | outcome [17] | outcome [18] | outcome [10] | outcome [11] | outcome [12] | outcome [13] | outcome [14] | Potency [19] | Potency [20]

CCCCCCCCN1CCCC1=O
inactive: Potency [1] | Potency [2] | Potency [3] | outcome [5] | outcome [7] | outcome [15] | outcome [8] | outcome [9] | outcome [16] | outcome [17] | outcome [18] | outcome [10] | outcome [11] | outcome [12] | outcome [13] | outcome [14] | Potency [19] | Potency [20]

Nc1ccccn1
inactive: Potency [1] | Potency [3] | Potency [4] | outcome [5] | outcome [7] | outcome [15] | outcome [8] | outcome [9] | outcome [16] | outcome [17] | outcome [18] | outcome [10] | outcome [11] | outcome [12] | outcome [14] | Potency [19] | Potency [20]

CC(C)[C@H]1CC[C@@H](C)CC1=O
inactive: Potency [1] | Potency [3] | Potency [4] | outcome [5] | outcome [7] | outcome [15] | outcome [8] | outcome [9] | outcome [17] | outcome [18] | outcome [10] | outcome [11] | outcome [12] | outcome [13] | outcome [14]

COCCOC[C@H](CC1(C(=O)NC2CCC(C(=O)O)CC2)CCCC1)C(=O)Oc1ccc2c(c1)CCC2 (some centres not stated)
inactive: Potency [1] | Potency [2] | Potency [3] | outcome [5] | Potency [6] | outcome [7] | outcome [15] | outcome [8] | outcome [9] | outcome [17] | outcome [18] | outcome [10] | outcome [12] | outcome [13] | outcome [14] | Potency [19] | Potency [20]

CCOC(=O)c1cnc2c(cnn2CC)c1NN=C(C)C
inactive: Potency [1] | Potency [2] | Potency [3] | outcome [5] | outcome [7] | outcome [15] | outcome [8] | outcome [9] | outcome [16] | outcome [17] | outcome [18] | outcome [10] | outcome [11] | outcome [12] | outcome [13] | outcome [14]

C[N+](C)(C)CCCCCCCCCC[N+](C)(C)C
inactive: Potency [1] | Potency [2] | Potency [3] | outcome [5] | outcome [7] | outcome [15] | outcome [9] | outcome [16] | outcome [17] | outcome [18] | outcome [10] | outcome [12] | outcome [13] | outcome [14] | Potency [19]

CC(C)(C)C(=O)c1ccccc1
inactive: Potency [1] | Potency [2] | Potency [3] | outcome [5] | Potency [6] | outcome [7] | outcome [15] | outcome [8] | outcome [9] | outcome [16] | outcome [17] | outcome [18] | outcome [10] | outcome [12] | outcome [13] | outcome [14] | Potency [19] | Potency [20]

NCCCC[C@H](N[C@@H](CCc1ccccc1)C(=O)O)C(=O)N1CCC[C@H]1C(=O)O
inactive: Potency [1] | Potency [2] | Potency [3] | outcome [5] | fluorescence, relative to Rose Bengal [7] 0.575% [at 18.6 µM] | fluorescence, % of fluorescein control [15] -0.177% [at 18.6 µM] | fluorescence, % of triamterene [8] -0.377% [at 18.6 µM] | fluorescence, % of fluorescent control [9] -0.247% [at 18.6 µM] | fluorescence, % of fluorescent control [17] -0.095% [at 18.6 µM] | activity change [18] -0.028% [at 18.6 µM] | fluorescence, % of fluorescent control [10] 0.14% [at 18.6 µM] | fluorescence, % of Rose Bengal [11] -0.221% [at 18.6 µM] | fluorescence, % of fluorescent control [12] -0.005% [at 18.6 µM] | fluorescence, % of fluorescein control [13] -0.127% [at 18.6 µM] | fluorescence, % of fluorescent control [14] 0.0286% [at 18.6 µM] | Potency [19] | Potency [20]

CC1=NN(c2cc(S(=O)(=O)O)ccc2Cl)C(=O)C1N=Nc1ccccc1 (configuration not stated)
inactive: Potency [1] | Potency [2] | Potency [3] | outcome [5] | outcome [7] | outcome [15] | outcome [9] | outcome [16] | outcome [17] | outcome [18] | outcome [10] | outcome [11] | outcome [12] | outcome [14] | Potency [19] | Potency [20]

NC(=O)Cc1cccc2ccccc12
inactive: Potency [1] | Potency [3] | Potency [4] | outcome [5] | outcome [7] | outcome [15] | outcome [8] | outcome [9] | outcome [17] | outcome [18] | outcome [10] | outcome [11] | outcome [12] | outcome [13] | outcome [14] | Potency [19] | Potency [20]

C=COC(=O)C(C)(CC)CCC(C)C (configuration not stated)
inactive: Potency [1] | Potency [2] | Potency [3] | outcome [5] | outcome [7] | outcome [15] | outcome [8] | outcome [9] | outcome [16] | outcome [17] | outcome [18] | outcome [10] | outcome [11] | outcome [12] | outcome [13] | outcome [14] | Potency [19]
